This is an account of results in PubChem BioAssay (NCI).

The panel holds about 83,000 compounds, 20% with a hit somewhere; the sample as a whole holds those more often.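 How to read the values: 0–100, growth inhibition (40 = 60% inhibited); 0, no net growth; -100 to 0, cell death (-40 = 40% of starting cells died; -100 = all dead).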 Active and inactive are the calls of the source. The calls were made as follows: active = growth percent below 10; inactive = the rest.

The first assay relates to UACC-62 melanoma. The experiment in a line: NCI-60 one-dose screen, 48 h (100 = growth as untreated, 0 = no growth, -100 = all killed). As to conditions: 10 µM unless noted.
On to `NC(=O)N1N=C(c2cc3ccccc3oc2=O)CC1c1cn(-c2ccccc2)nc1-c1ccc(Cl)cc1` (stereo not given), for which the growth is 38.7% (inactive).
Still for that read-out and setting: the same measure for `O=C(Nc1cc(F)cc2cccnc12)c1cnc(N2CCOCC2)cn1`: 84.9% (inactive); for `O=C1[C@H]2Cc3c([nH]c4ccccc34)[C@@H](c3c(Cl)cccc3Cl)N2C(=O)CN1C1CCN(Cc2ccccc2)CC1`: 72.5% (inactive); for `COc1cc(/C=N/n2cnc3oc(-c4ccccc4)cc3c2=N)cc(CN2CCN(C)CC2)c1O`: 102% (inactive).
Regarding `Oc1ccc(-c2nnc(SCc3ccc(O)c4ncccc34)n2-c2ccccc2)cc1`, the growth was -4.05% (active).
On the same count and under the same terms, the same measure for `CN(C)C(=O)c1ccccc1-n1cnc2ccccc2c1=O`: 96.9% (inactive); for `Oc1ccc(CSc2nnc(-c3ccc(Cl)cc3)o2)c2cccnc12`: 5.12% (active); for `NNC(=O)c1sc2nc(-c3cnccn3)cc(-c3cccs3)c2c1N`: 93.7% (inactive).
Still for that read-out and setting: the same measure for `COc1ccc(OC)c([C@H]2c3[nH]c4ccccc4c3C[C@H]3C(=O)N(CCCCCCC(=O)NO)CC(=O)N23)c1`: 53.1% (inactive).
Same read-out and setting: the same measure for `CCCCCCCCNC(=O)c1ccc(Cn2c(CCCC)nc3c(N)nc4ccccc4c32)cc1`: 23.4% (inactive).
With `O=C1[C@@H]2Cc3c([nH]c4ccccc34)[C@H](c3c(Cl)cccc3Cl)N2C(=O)CN1C1CCN(Cc2c(F)cccc2F)CC1`, the growth is 76.8% (inactive).
Same read-out and setting: the same measure for `O=C(CCCCCCN1CC(=O)N2[C@@H](c3cccc(Cl)c3)c3[nH]c4ccccc4c3C[C@H]2C1=O)NO`: 16% (inactive); for `CC(C)N=C(N/C(N)=N/c1nc2ccccc2s1)NC(C)C`: 61.4% (inactive).
Still for that read-out and setting: the same measure for `CCCCOc1ccc(S(=O)(=O)N2CCN(c3nccc(N4CCOCC4)n3)CC2)cc1`: -7.93% (active); for `O=C(NCCCNc1cc(-c2cn(-c3ccccc3)nc2-c2cccc(O)c2)ccn1)Nc1cc(C(F)(F)F)cc(C(F)(F)F)c1`: 73% (inactive); for `O=[N+]([O-])c1ccc(-c2nnc(SCc3ccc(O)c4ncccc34)n2-c2ccccc2)cc1`: 27.7% (inactive).
With `Cc1ccc(Nc2ncnc3c2c(C)nn3-c2ccc([N+](=O)[O-])cc2)cc1`, the growth is 92.2% (inactive).
Turning to `COc1cc2cc(Oc3ccc(NC(=O)Nc4cc(C(F)(F)F)cc(C(F)(F)F)c4)cc3)c(C)nc2cc1OCCN(C)C`, the growth was 93.1% (inactive).
The same measure, in the same setting: the same measure for `COc1cc2cc(Oc3ccc(NC(=O)Nc4cccc(C(F)(F)F)c4)cc3)c(C)nc2cc1OCCN(C)C`: 100% (inactive).
For `N/C(=N\c1nc2ccc([N+](=O)[O-])cc2s1)C(Cl)(Cl)Cl`, the growth is 54.7% (inactive).
On to `Nc1ccc(-c2nnc(SCc3ccc(O)c4ncccc34)o2)cc1`, for which the growth was -54.4% (active).
Same read-out and setting: the same measure for `COc1ccc(-c2ccnc3c(C#N)c(Nc4ccccc4)nn23)cc1OC`: 85.3% (inactive).
Same read-out and setting: the same measure for `Nc1c(C(=O)c2ccccc2)sc2nc(-c3cnccn3)cc(-c3cccs3)c12`: 87.1% (inactive); for `C/C(=C(/C)C1CC1CCN(C(=O)c1ccccn1)S(=O)(=O)c1ccc(C)cc1)C1CCCCC1` (stereo not given): 63.6% (inactive).
Same read-out and setting: the same measure for `Oc1ccc(CSc2nnc(-c3ccccc3)n2-c2ccccc2)c2cccnc12`: -34.1% (active); for `Oc1ccc(CSc2nnc(-c3ccc(Oc4ccccc4)cc3)n2-c2ccccc2)c2cccnc12`: -25.4% (active).
Take `O=C(CSc1ccc(-c2nc3ccccc3[nH]2)cn1)N1CCN(c2ccccc2F)CC1`: the growth was 52.4% (inactive).
The same measure, in the same setting: the same measure for `COc1cc2cc(Oc3ccc(NC(=O)c4cccc(C(F)(F)F)c4)cc3)c(C)nc2cc1OCCN(C)C`: 89.4% (inactive); for `CCCC(=O)NC(c1cccnc1)c1cc(C(C)=O)c2cccnc2c1O` (stereo not given): 1.58% (active); for `O=C(CCCCCCN1CC(=O)N2[C@@H](c3ccc(Cl)c(F)c3)c3[nH]c4ccccc4c3C[C@H]2C1=O)NO`: 48.7% (inactive).
Take `O=C1NC(=O)/C(=C/c2ccc(OCc3cc4ccccc4nc3Cl)cc2)S1`: the growth is 83.7% (inactive).
On the same count and under the same terms, the same measure for `O=C(O)c1ccc(-n2cc(CNc3ccc(F)cc3)c(-c3ccc(C(F)(F)F)cc3)n2)cc1`: 89.9% (inactive); for `Oc1ccc(CSc2nnc(-c3ccncc3)o2)c2cccnc12`: 18.2% (inactive); for `COc1ccc(C2C(C#N)=C(N)Oc3c2sc2ccc(C)cc32)cc1` (stereo not given): 23.4% (inactive).
On the same count and under the same terms, the same measure for `Oc1ccc(CSc2nnc(-c3ccncc3)n2-c2ccccc2)c2cccnc12`: -4.64% (active); for `Oc1ccc(CSc2nnc(-c3cnccn3)n2-c2ccccc2)c2cccnc12`: 2.61% (active); for `O=C(COc1ccc(/C=C2\SC(=O)NC2=O)cc1)Nc1ccc(C(=O)/C=C/c2cc3ccccc3nc2Cl)cc1`: 70.6% (inactive).
On the same count and under the same terms, the same measure for `COc1ccc(N2CCN(C(=O)CSc3ccc(-c4nc5cc(C)c(C)cc5[nH]4)cn3)CC2)cc1`: 45.3% (inactive).

The test system of a further assay is LOX IMVI melanoma. The assay is described as above. As to conditions: 10 µM unless noted.
`NC(=O)N1N=C(c2cc3ccccc3oc2=O)CC1c1cn(-c2ccccc2)nc1-c1ccc(Cl)cc1` (stereo not given): the growth was 20.3% (inactive).
On the same count and under the same terms, the same measure for `COc1cnc2c(c1)C(=O)c1c-2n(CCCNCC2CC2)c(=O)c2cc(F)ccc12`: -59.4% (active).
The same measure, in the same setting: the same measure for `O=C(Nc1cc(F)cc2cccnc12)c1cnc(N2CCOCC2)cn1`: 19.4% (inactive); for `O=C1[C@H]2Cc3c([nH]c4ccccc34)[C@@H](c3c(Cl)cccc3Cl)N2C(=O)CN1C1CCN(Cc2ccccc2)CC1`: -31.2% (active).
Same read-out and setting: the same measure for `COc1cc(/C=N/n2cnc3oc(-c4ccccc4)cc3c2=N)cc(CN2CCN(C)CC2)c1O`: 79% (inactive); for `Oc1ccc(-c2nnc(SCc3ccc(O)c4ncccc34)n2-c2ccccc2)cc1`: 5.09% (active).
Regarding `Oc1ccc(CSc2nnc(-c3ccc(Cl)cc3)o2)c2cccnc12`, the growth is 4.17% (active).
The same measure, in the same setting: the same measure for `NNC(=O)c1sc2nc(-c3cnccn3)cc(-c3cccs3)c2c1N`: 83.2% (inactive); for `COc1ccc(OC)c([C@H]2c3[nH]c4ccccc4c3C[C@H]3C(=O)N(CCCCCCC(=O)NO)CC(=O)N23)c1`: 15% (inactive); for `CCCCCCCCNC(=O)c1ccc(Cn2c(CCCC)nc3c(N)nc4ccccc4c32)cc1`: -86.3% (active).
Same read-out and setting: the same measure for `O=C1[C@@H]2Cc3c([nH]c4ccccc34)[C@H](c3c(Cl)cccc3Cl)N2C(=O)CN1C1CCN(Cc2c(F)cccc2F)CC1`: -47.1% (active); for `O=C(CCCCCCN1CC(=O)N2[C@@H](c3cccc(Cl)c3)c3[nH]c4ccccc4c3C[C@H]2C1=O)NO`: -80.3% (active).
Still for that read-out and setting: the same measure for `CC(C)N=C(N/C(N)=N/c1nc2ccccc2s1)NC(C)C`: 1.73% (active); for `CCCCOc1ccc(S(=O)(=O)N2CCN(c3nccc(N4CCOCC4)n3)CC2)cc1`: -67.9% (active).
`O=C(NCCCNc1cc(-c2cn(-c3ccccc3)nc2-c2cccc(O)c2)ccn1)Nc1cc(C(F)(F)F)cc(C(F)(F)F)c1`: the growth was 81.2% (inactive).
Same read-out and setting: the same measure for `O=[N+]([O-])c1ccc(-c2nnc(SCc3ccc(O)c4ncccc34)n2-c2ccccc2)cc1`: -19.9% (active); for `COc1cc2cc(Oc3ccc(NC(=O)Nc4cc(C(F)(F)F)cc(C(F)(F)F)c4)cc3)c(C)nc2cc1OCCN(C)C`: 108% (inactive); for `COc1cc2cc(Oc3ccc(NC(=O)Nc4cccc(C(F)(F)F)c4)cc3)c(C)nc2cc1OCCN(C)C`: -74.9% (active).
The same measure, in the same setting: the same measure for `N/C(=N\c1nc2ccc([N+](=O)[O-])cc2s1)C(Cl)(Cl)Cl`: 76% (inactive); for `Nc1ccc(-c2nnc(SCc3ccc(O)c4ncccc34)o2)cc1`: 0.185% (active).
The same measure, in the same setting: the same measure for `COc1ccc(-c2ccnc3c(C#N)c(Nc4ccccc4)nn23)cc1OC`: 90.9% (inactive); for `Nc1c(C(=O)c2ccccc2)sc2nc(-c3cnccn3)cc(-c3cccs3)c12`: 101% (inactive); for `C/C(=C(/C)C1CC1CCN(C(=O)c1ccccn1)S(=O)(=O)c1ccc(C)cc1)C1CCCCC1` (stereo not given): 97.8% (inactive).
On to `Oc1ccc(CSc2nnc(-c3ccccc3)n2-c2ccccc2)c2cccnc12`, for which the growth was 5.5% (active).
As to `Oc1ccc(CSc2nnc(-c3ccc(Oc4ccccc4)cc3)n2-c2ccccc2)c2cccnc12`, the growth was 4.48% (active).
The same measure, in the same setting: the same measure for `O=C(CSc1ccc(-c2nc3ccccc3[nH]2)cn1)N1CCN(c2ccccc2F)CC1`: 85.3% (inactive).
On the same count and under the same terms, the same measure for `COc1cc2cc(Oc3ccc(NC(=O)c4cccc(C(F)(F)F)c4)cc3)c(C)nc2cc1OCCN(C)C`: -81.3% (active); for `CCCC(=O)NC(c1cccnc1)c1cc(C(C)=O)c2cccnc2c1O` (stereo not given): 27% (inactive); for `O=C(CCCCCCN1CC(=O)N2[C@@H](c3ccc(Cl)c(F)c3)c3[nH]c4ccccc4c3C[C@H]2C1=O)NO`: -79.9% (active).
Same read-out and setting: the same measure for `O=C1NC(=O)/C(=C/c2ccc(OCc3cc4ccccc4nc3Cl)cc2)S1`: 56.4% (inactive).
Take `O=C(O)c1ccc(-n2cc(CNc3ccc(F)cc3)c(-c3ccc(C(F)(F)F)cc3)n2)cc1`: the growth is 99.5% (inactive).
`Oc1ccc(CSc2nnc(-c3ccncc3)o2)c2cccnc12`: the growth was 21.4% (inactive).
The same measure, in the same setting: the same measure for `COc1ccc(C2C(C#N)=C(N)Oc3c2sc2ccc(C)cc32)cc1` (stereo not given): 38% (inactive); for `Oc1ccc(CSc2nnc(-c3ccncc3)n2-c2ccccc2)c2cccnc12`: 20.4% (inactive); for `Oc1ccc(CSc2nnc(-c3cnccn3)n2-c2ccccc2)c2cccnc12`: 15.5% (inactive).
Same read-out and setting: the same measure for `O=C(COc1ccc(/C=C2\SC(=O)NC2=O)cc1)Nc1ccc(C(=O)/C=C/c2cc3ccccc3nc2Cl)cc1`: 47.8% (inactive); for `COc1ccc(N2CCN(C(=O)CSc3ccc(-c4nc5cc(C)c(C)cc5[nH]4)cn3)CC2)cc1`: 56.8% (inactive).
